# Measured values taken from PubChem BioAssay AID588726 (The Scripps Research Institute Molecular Screening Center, 2011).
# Out of some 360,000 compounds screened, about 8,200 (2.3%) were called active. Many of the other results were omitted from the sample, so actives are more common in it than they were. Unmarked numbers belong to inactive results. Rule as the data show it: active = inhibition above about 27%; inactive = the rest.
# Molecular target: Fructose-bisphosphate aldolase (Mycobacterium tuberculosis (strain ATCC 25618 / H37Rv)) (UniProt P9WQA3)
# Test: Mtb FBA enzyme inhibitors, primary screen, biochemical, fluorescence, strain H37Rv (AID 588726);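 also: 0% = vehicle and 100% = reference inhibitor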
# Settings: purified M. tuberculosis FBA, fluorescence read-out, at 1 µM, hits give high values
# Sequence of Fructose-bisphosphate aldolase (Mycobacterium tuberculosis (strain ATCC 25618 / H37Rv)) (P9WQA3 whole entry, looked up): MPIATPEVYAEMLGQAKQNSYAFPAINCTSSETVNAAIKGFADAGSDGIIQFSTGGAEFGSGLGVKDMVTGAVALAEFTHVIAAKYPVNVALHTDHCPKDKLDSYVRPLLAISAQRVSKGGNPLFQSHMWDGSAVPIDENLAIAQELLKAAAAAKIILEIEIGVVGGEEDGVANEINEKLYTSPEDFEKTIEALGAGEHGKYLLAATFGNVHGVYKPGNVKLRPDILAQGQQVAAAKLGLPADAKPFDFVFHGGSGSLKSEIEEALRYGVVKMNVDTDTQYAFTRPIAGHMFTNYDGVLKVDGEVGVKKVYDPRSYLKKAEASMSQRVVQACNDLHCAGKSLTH
row,SMILES,inhibition
1,CCOc1ccccc1C1CC(c2ccccc2)Nc2nc(N)nn21 (stereo not given),35.6% (active)
2,COc1ccc(C)cc1S(=O)(=O)NCCc1ccccc1,-6.6%
3,Cc1ccccc1NC(=O)Cn1c(=O)n(CC2CCCO2)c(=O)c2ccccc21 (stereo not given),2.56%
4,O=Cc1c(N2CCN(c3cccc(Cl)c3)CC2)nc2ccccn2c1=O,6.06%
5,CCCCCn1c(=O)[nH]c2cc(C(=O)NCCCN3CCCCC3C)ccc2c1=O (stereo not given),114% (active)
6,O=C(Oc1ccccc1)Oc1ccc2c(c1)oc(=O)c1ccccc12,8.31%
7,Cc1ccn2c(c1)nc(=O)c1cc(S(=O)(=O)N3CCC(C)CC3)ccc12,29.3% (active)
8,CC(=O)NC1=NC(=O)CS1,3.59%
9,CN1OC(COC(=O)c2ccc(Cl)cc2)CC1c1ccccc1 (stereo not given),0.19%
10,O=C(O)CC(Cn1cnnn1)c1ccccc1 (stereo not given),3.12%
11,CCn1nc(C)cc1C(=O)N1CCCC(C(=O)c2cccc(OC)c2)C1 (stereo not given),-1.49%
12,OC(CN=c1sc2ccccc2n1CC(O)COc1ccccc1)COc1ccccc1 (stereo not given),-7.04%
13,CCCCCN1CC(O)=C(c2ccccc2)C1=N,-3.67%
14,CCOC(=O)c1ccc(CS(=O)c2ccc(Cl)cc2)o1 (stereo not given),-0.81%
15,CC(CN1CCOCC1)c1ccccc1 (stereo not given),-0.87%
16,COc1ccc(C2CC(c3cccs3)=NN2c2ccc(F)cc2)cc1OC (stereo not given),27.2% (active)
17,CN(C)S(=O)(=O)c1ccc(NC(=O)N2CCOCC2)cc1,3.98%
18,O=C(COc1ccc2c3c(c(=O)oc2c1)CCC3)NC1CCCCC1,14.8%
19,COc1ccc(NC(=O)N2CCCC(C(=O)Nc3ccccc3OC)C2)cc1 (stereo not given),1.71%
20,Cn1nc(C(C)(C)C)c([N+](=O)[O-])c1C(N)=O,1.86%
21,Cc1cc(C(=O)NC2CCN(Cc3ccccc3)CC2)n[nH]1,0.08%
22,CCCCOc1ccc(-c2nnc(-c3ccco3)o2)cc1,46.1% (active)
23,CCOc1ccc(C(C)=O)cc1COC(=O)CN1C(=O)NC2(CCCC2)C1=O,-0.88%

row,SMILES,inhibition
1,CCOc1ccc2nc(NCCNC(=O)C(C)(C)C)c(C)cc2c1,26.1%
2,COc1ccc2c(c1OC)C(=O)N(c1ncn[nH]1)C2,31.1% (active)
3,CC1COC2C(O1)N(S(C)(=O)=O)CCN2S(C)(=O)=O (stereo not given),-0.44%
4,CCc1ccc(OCC(O)CN2CCN(CCO)CC2)cc1 (stereo not given),-0.21%
5,O=C1NC(=O)C(c2ccc(Cl)cc2)N1 (stereo not given),3.68%
6,O=C(CCc1n[nH]c(=O)[nH]c1=O)N/N=C/c1ccc(Br)o1,4.62%
7,O=C(Nc1cccc2ccccc12)N1CCC2(CC1)OCCO2,44.6% (active)
8,COc1ccc(S(=O)(=O)Nc2cccc3c2O[C@H](CN(C)S(=O)(=O)c2ccc(OC)cc2)[C@@H](C)CN([C@H](C)CO)C3=O)cc1,0.3%
9,Nn1c(SCC(=O)Nc2nccs2)nncc1=O,-1.98%
10,Cc1ccc(S(=O)(=O)NCc2nc3ccccc3c(=O)n2N)cc1,0.87%
11,CCN(CC)c1ccc([N+](=O)[O-])cc1C(=O)O,-17.9%
12,CN(C)S(=O)(=O)c1ccc(N/C=C(\[N+](=O)[O-])S(=O)(=O)c2ccccc2)cc1,57.2% (active)
13,COCc1c(C(=O)OCC(=O)Nc2ccc(OC(F)F)cc2)oc2ccccc12,1.74%
14,COc1ccccc1CN1CC(C(=O)NCCc2cn[nH]c2)CCC1=O (stereo not given),3.36%
15,CC1CCCCC1NC(=O)c1cn(C)c2ccc(S(=O)(=O)N3CCOCC3)cc2c1=O (stereo not given),-7.99%
16,CN(C)CCCn1c(N)c(C#N)c2nc(C#N)c(C#N)nc21,61.1% (active)
17,COc1ccc(NC(=O)CSc2ncnc3[nH]ncc23)cc1,1.84%
18,CC(C)C(c1nnnn1C(C)(C)C)N1CCN(Cc2cccnc2)CC1 (stereo not given),0.62%
19,CC1CCCCC1NC(=O)CN1CCC(O)(c2ccc3c(c2)OCO3)CC1 (stereo not given),-4.2%
20,c1ccc2cc(CCCc3cc4ccccc4cn3)ncc2c1,5.36%
21,Cc1ccc2nc(-c3ccc(NC(=O)c4cccnc4)cc3)oc2c1,-7.14%
22,O=[N+]([O-])c1cnc2ccc3ccccc3c2c1,1.36%
23,CC(=O)NC(Cc1ccc(F)c(F)c1)C(=O)NC1CCN(C(=O)c2ccc(C)cc2)CC1 (stereo not given),-2.53%

row,SMILES,inhibition
1,CCCCc1cc(=O)oc2c(C)c(OCC(=O)N3CCC(C(N)=O)CC3)ccc12,13.9%
2,CCS(=O)(=O)Nc1ccc(C2=NN(C(C)=O)C(c3cccs3)C2)cc1 (stereo not given),"591% [above what the read-out allows, likely interference] (active)"
3,CN(c1ccc2nc3ccccc3c(=O)n2n1)C1CCCCC1,1.09%
4,COc1cc(C(=O)NCc2nnc(SCC(=O)Nc3nc4ccc(C)cc4s3)o2)cc(OC)c1OC,1.7%
5,C=CCn1c(COc2ccc(F)cc2)nnc1SCC(=O)Nc1cccc(S(N)(=O)=O)c1,0.32%
6,COC(=O)c1cc(C(=O)NC(C)C2CC3CCC2C3)cc([N+](=O)[O-])c1 (stereo not given),6.2%
7,Cc1cccc(C(=O)N2CCC(c3nc4ccccc4s3)CC2)c1,-2.02%
8,C[C@@H]1CN([C@@H](C)CO)C(=O)c2cc(Br)cnc2O[C@@H]1CN(C)C(=O)C1CCCCC1,-2.01%
9,CCOC(=O)[C@H]1[C@H]2COc3cc(OC)ccc3[C@@H]2N2C(=O)CN(Cc3ccc(Cl)cc3)C(=O)[C@@]12C,-3.3%
10,O=C(NCc1cccnc1)c1cc(S(=O)(=O)N2CCOCC2)c(Cl)cc1Cl,-0.2%
11,COC(=O)C1=NNC2(c3ccc(C)cc3)C(=O)N(c3cccc(C)c3C)C(=O)C12 (stereo not given),-2.73%
12,Clc1cccc(-c2nc3nc4ccccc4nc3n2Cc2ccco2)c1,17.8%
13,CNS(=O)(=O)c1cccc(C(=O)NC2CCCc3ccccc32)c1 (stereo not given),5.34%
14,CCN1C(=O)CS/C1=N\c1nccs1,-3.46%
15,CN(Cc1ccccc1Cl)C(=O)C1CCC(=O)N(CCc2cccc(F)c2)C1 (stereo not given),-0.04%
16,C[C@@H]1CN([C@H](C)CO)S(=O)(=O)c2ccc(C#CC3CCCCC3)cc2O[C@H]1CN(C)C(=O)Cc1ccncc1,-2.18%
17,Cc1cccc(NC(=O)c2cc(S(=O)(=O)N3CCC4(CC3)OCCO4)ccc2F)c1,-0.22%
18,OCC[C@H]1C[C@H](O)[C@@H](O)[C@]2(CCc3ccccc3O2)O1,-1.81%
19,Cc1c(Br)c([N+](=O)[O-])nn1C(C)C(=O)Nc1nccs1 (stereo not given),0.22%
20,COc1cccc(N(C(=O)c2ccn[nH]2)C2(C(=O)Nc3c(C)cccc3C)CCCCC2)c1,-2.93%
21,Cc1cccc(NC(=O)c2ccc3c(=O)n(CC4CCCO4)c(=S)[nH]c3c2)c1 (stereo not given),-2.72%
22,CCOc1ccc(C2C3=C(CCCC3=O)N(CC(=O)O)C3=C2C(=O)CCC3)cc1,39.2% (active)
23,CC(=O)Oc1c(C(=O)c2nnc(C)o2)c(=O)n(Cc2ccccc2)c2ccccc12,8.77%

row,SMILES,inhibition
1,Cc1nc2nc[nH]n2c(=O)c1C/C=C/c1ccccc1,-4.22%
2,CCN(C(=O)Nc1cccc2ccccc12)c1ccccc1,75.4% (active)
3,CNC(=O)C[C@H]1C(=O)N(Cc2ccccc2)C[C@@H]1CSC,3.42%
4,Cc1nn(-c2ncccn2)c2c1C(=O)CC(C)(C)C2Br (stereo not given),4.4%
5,Cc1cc(Cl)ccc1OCCCC(=O)NCc1ccccn1,1.44%
6,O=C(Nc1c(Cl)cccc1Cl)C1CCC1,5.25%
7,O=C(Nc1ncc2c(n1)-c1ccccc1OC2)c1ccc(Cl)cc1,97.1% (active)
8,Cc1ccc(C)c(S(=O)(=O)N2CC(=O)Nc3ccccc32)c1,31.2% (active)
9,CCS(=O)(=O)Nc1ccc(C2=NN(S(=O)(=O)c3ccc(F)cc3)C(c3ccco3)C2)cc1 (stereo not given),-0.61%
10,CCOc1ccc(C2=CC(c3ccccc3)n3ncnc3N2)cc1 (stereo not given),48.9% (active)
11,O=C(NC1CCCC1)C(c1c(F)cccc1Cl)N(C(=O)c1csnn1)C1CC1 (stereo not given),-1.18%
12,CCCCCC(=O)Nc1ccc(S(=O)(=O)Nc2ccc(Cl)nn2)cc1,-0.48%
13,Cc1cccc(-c2cnc(C(O)c3ccc4ccccc4c3)[nH]2)c1 (stereo not given),-1.57%
14,COc1ccc(-c2ccc(C(=O)NCCN3CCOCC3)c3occc23)c(C)c1,88.1% (active)
15,COc1cccc(NC(=O)C2(C)CCN2Cc2ccccc2Cl)c1 (stereo not given),3.88%
16,CCCC/C=C/c1cccc2nncn12,27.5% (active)
17,O=C1NC(c2cc3c(cc2Cl)OCO3)Oc2ccccc21 (stereo not given),0.96%
18,CCCn1nc(NS(=O)(=O)c2ccccc2)c2cc3cc(C)ccc3nc21,-1.36%
19,CCC1CCCCN1CCCNC(=O)c1cc2c(Cl)nc3ccccc3c2s1 (stereo not given),-4.11%
20,CSc1nnc(-c2ccc(C(F)(F)F)cn2)o1,7.82%
21,c1cc(-c2ccc3[nH]ccc3c2)n2ccnc2c1,81.5% (active)
